Test results taken from ChEMBL document CHEMBL1961873, “Compounds: GSK PKIS; Assays: Nanosyn kinase panel” (2012).

Key:
[1] = molecular target: T1, Ephrin type-B receptor 2 (Homo sapiens) (UniProt P29323); details: at 1 µM
T1 sequence (whole entry): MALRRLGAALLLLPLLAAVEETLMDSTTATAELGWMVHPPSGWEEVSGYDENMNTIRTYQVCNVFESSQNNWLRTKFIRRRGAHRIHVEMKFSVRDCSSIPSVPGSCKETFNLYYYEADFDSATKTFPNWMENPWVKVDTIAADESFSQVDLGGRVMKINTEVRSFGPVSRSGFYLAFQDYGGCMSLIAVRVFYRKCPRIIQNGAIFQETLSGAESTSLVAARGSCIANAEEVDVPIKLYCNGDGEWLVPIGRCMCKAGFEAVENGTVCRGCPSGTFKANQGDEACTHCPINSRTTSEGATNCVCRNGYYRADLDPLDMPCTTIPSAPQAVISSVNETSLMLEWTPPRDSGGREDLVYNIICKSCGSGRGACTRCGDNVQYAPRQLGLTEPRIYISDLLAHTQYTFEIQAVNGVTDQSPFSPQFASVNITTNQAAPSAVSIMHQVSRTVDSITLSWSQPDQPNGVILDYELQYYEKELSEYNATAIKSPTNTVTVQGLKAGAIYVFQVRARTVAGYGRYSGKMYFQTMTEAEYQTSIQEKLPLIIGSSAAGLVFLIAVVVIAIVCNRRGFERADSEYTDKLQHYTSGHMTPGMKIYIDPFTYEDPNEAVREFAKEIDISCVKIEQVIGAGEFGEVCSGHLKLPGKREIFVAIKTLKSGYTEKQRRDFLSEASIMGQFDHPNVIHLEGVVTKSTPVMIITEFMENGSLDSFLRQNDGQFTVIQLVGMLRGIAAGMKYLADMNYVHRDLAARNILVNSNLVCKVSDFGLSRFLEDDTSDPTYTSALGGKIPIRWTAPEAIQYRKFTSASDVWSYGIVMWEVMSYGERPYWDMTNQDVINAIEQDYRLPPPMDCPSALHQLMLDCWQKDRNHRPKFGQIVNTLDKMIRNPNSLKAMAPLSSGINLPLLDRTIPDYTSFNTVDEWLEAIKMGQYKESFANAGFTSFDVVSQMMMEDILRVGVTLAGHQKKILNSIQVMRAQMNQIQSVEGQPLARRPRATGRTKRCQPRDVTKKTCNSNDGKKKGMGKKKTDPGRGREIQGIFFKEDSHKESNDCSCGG

[2] = molecular target: T2, Ephrin type-B receptor 3 (Homo sapiens) (UniProt P54753); details: at 0.1 µM
T2 sequence (whole entry): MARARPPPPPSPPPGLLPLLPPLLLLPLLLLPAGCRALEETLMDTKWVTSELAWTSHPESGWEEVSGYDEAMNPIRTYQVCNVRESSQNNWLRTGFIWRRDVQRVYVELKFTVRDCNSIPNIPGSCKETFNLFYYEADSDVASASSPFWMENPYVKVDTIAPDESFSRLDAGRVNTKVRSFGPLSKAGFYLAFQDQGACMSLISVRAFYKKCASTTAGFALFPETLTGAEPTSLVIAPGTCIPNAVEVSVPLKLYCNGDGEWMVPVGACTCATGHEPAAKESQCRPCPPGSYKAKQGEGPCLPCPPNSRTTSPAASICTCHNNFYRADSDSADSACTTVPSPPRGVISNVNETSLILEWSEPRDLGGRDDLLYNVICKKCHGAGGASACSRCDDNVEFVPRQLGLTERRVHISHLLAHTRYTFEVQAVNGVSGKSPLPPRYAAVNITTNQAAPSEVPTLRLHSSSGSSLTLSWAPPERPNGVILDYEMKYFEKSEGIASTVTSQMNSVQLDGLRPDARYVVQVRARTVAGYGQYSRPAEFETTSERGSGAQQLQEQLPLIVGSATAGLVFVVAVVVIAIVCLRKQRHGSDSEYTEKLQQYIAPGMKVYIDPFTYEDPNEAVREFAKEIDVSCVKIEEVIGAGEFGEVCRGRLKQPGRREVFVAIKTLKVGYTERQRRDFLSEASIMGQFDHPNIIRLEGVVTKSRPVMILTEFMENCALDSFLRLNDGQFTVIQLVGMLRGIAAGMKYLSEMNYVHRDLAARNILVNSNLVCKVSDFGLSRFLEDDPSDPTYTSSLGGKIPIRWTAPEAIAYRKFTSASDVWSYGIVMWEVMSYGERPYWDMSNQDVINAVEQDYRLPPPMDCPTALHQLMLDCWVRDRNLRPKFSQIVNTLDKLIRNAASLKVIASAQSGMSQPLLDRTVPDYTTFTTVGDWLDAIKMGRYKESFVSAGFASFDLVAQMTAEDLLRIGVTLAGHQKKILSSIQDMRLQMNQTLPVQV

[3] = molecular target: T2, Ephrin type-B receptor 3 (Homo sapiens); details: at 1 µM
[4] = molecular target: T3, Ephrin type-B receptor 4 (Homo sapiens) (UniProt P54760); details: at 0.1 µM
T3 sequence (whole entry): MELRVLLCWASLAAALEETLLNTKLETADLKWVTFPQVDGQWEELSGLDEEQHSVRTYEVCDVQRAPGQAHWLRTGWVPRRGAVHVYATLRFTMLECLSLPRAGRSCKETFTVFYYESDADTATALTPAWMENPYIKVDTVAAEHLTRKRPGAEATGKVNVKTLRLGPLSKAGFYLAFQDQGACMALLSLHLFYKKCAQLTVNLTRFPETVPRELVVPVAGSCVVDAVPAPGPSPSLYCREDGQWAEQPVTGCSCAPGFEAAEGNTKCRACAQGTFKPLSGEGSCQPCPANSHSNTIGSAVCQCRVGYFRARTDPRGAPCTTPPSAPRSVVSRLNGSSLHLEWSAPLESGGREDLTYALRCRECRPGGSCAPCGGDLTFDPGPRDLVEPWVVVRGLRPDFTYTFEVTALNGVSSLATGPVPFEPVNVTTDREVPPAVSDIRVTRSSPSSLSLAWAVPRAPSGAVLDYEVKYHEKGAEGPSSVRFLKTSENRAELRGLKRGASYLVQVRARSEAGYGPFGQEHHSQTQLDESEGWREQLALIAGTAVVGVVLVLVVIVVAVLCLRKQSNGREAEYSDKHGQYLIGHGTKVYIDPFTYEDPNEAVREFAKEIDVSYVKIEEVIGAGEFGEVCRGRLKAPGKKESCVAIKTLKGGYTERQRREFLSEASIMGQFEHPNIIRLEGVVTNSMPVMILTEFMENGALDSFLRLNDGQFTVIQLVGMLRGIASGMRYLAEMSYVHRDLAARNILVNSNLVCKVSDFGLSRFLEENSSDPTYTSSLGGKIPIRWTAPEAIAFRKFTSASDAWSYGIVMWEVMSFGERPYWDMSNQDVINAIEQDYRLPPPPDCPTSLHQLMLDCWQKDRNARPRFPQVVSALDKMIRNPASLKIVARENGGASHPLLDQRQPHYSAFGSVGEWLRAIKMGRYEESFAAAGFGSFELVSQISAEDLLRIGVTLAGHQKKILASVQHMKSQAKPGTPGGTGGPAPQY

[5] = molecular target: T3, Ephrin type-B receptor 4 (Homo sapiens); details: at 1 µM
[6] = molecular target: Receptor tyrosine-protein kinase erbB-2 (Homo sapiens) (UniProt P04626); details: at 0.1 µM
Sequence of Receptor tyrosine-protein kinase erbB-2 (Homo sapiens) (P04626 whole entry): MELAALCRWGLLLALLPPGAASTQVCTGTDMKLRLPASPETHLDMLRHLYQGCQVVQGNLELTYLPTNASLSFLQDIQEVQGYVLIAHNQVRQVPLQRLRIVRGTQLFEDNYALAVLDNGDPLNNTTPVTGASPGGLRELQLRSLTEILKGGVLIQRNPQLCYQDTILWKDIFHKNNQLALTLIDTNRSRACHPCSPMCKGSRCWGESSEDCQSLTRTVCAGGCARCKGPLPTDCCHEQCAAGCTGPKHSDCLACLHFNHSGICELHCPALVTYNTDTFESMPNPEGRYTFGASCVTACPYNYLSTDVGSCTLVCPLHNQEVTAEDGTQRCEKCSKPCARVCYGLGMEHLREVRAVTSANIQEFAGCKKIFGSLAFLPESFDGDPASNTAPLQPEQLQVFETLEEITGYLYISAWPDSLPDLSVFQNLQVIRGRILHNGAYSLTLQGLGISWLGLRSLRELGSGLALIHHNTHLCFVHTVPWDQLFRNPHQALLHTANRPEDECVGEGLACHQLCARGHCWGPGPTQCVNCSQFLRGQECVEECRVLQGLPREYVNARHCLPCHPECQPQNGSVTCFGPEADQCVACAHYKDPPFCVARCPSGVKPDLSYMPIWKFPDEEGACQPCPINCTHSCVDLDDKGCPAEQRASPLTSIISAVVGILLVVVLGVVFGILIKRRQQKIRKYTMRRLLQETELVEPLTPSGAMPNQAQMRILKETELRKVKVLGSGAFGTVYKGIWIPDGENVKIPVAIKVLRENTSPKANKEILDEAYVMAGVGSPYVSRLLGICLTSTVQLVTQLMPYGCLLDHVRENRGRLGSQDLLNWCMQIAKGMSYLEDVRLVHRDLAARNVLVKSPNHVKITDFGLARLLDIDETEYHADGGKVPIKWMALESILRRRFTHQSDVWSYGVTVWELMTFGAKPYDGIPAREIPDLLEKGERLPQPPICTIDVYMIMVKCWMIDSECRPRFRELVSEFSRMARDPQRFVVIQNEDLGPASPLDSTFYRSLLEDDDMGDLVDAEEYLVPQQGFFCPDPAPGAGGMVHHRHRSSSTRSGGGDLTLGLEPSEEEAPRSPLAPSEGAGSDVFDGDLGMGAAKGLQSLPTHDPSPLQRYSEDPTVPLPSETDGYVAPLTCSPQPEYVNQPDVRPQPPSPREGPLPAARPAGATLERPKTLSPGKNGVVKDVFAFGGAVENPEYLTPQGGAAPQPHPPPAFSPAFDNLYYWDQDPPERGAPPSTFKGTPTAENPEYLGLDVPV

[7] = molecular target: Receptor tyrosine-protein kinase erbB-2 (Homo sapiens) (UniProt P04626); details: at 1 µM
[8] = molecular target: Receptor tyrosine-protein kinase erbB-4 (Homo sapiens) (UniProt Q15303); details: at 0.1 µM
Sequence of Receptor tyrosine-protein kinase erbB-4 (Homo sapiens) (Q15303 whole entry): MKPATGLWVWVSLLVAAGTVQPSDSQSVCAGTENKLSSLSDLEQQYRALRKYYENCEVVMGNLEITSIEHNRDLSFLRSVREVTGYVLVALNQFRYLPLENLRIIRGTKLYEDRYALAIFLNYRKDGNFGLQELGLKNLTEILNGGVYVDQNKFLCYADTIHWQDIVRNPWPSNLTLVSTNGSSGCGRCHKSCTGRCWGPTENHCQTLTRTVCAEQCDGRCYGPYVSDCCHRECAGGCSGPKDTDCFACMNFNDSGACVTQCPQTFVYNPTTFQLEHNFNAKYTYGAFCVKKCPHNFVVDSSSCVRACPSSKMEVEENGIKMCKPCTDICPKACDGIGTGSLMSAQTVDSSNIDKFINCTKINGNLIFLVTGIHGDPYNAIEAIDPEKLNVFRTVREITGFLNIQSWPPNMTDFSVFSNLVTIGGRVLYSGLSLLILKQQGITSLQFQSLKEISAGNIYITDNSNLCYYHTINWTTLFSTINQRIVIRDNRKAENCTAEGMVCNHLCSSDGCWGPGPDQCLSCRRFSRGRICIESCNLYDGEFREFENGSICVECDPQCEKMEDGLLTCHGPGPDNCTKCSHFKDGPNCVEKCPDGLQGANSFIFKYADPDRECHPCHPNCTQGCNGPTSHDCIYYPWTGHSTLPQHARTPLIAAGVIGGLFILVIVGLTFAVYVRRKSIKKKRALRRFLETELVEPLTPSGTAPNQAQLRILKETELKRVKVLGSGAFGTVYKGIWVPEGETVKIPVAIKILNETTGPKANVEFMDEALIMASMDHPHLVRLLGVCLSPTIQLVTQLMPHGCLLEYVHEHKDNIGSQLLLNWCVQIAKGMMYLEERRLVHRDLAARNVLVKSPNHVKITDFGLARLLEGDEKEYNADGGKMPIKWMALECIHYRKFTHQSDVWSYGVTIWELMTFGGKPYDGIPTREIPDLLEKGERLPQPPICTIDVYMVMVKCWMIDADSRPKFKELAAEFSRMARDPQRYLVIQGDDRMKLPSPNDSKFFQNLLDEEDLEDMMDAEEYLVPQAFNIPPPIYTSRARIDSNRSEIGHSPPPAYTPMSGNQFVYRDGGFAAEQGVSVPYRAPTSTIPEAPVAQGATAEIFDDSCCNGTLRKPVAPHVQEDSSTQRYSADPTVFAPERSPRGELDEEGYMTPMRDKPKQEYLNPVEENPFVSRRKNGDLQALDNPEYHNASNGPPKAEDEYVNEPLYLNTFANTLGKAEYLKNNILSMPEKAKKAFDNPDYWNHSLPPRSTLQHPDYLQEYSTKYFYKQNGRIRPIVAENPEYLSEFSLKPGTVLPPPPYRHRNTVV

[9] = molecular target: Receptor tyrosine-protein kinase erbB-4 (Homo sapiens) (UniProt Q15303); details: at 1 µM
[10] = molecular target: Tyrosine-protein kinase Fer (Homo sapiens) (UniProt P16591); details: at 0.1 µM
Sequence of Tyrosine-protein kinase Fer (Homo sapiens) (P16591 whole entry, looked up): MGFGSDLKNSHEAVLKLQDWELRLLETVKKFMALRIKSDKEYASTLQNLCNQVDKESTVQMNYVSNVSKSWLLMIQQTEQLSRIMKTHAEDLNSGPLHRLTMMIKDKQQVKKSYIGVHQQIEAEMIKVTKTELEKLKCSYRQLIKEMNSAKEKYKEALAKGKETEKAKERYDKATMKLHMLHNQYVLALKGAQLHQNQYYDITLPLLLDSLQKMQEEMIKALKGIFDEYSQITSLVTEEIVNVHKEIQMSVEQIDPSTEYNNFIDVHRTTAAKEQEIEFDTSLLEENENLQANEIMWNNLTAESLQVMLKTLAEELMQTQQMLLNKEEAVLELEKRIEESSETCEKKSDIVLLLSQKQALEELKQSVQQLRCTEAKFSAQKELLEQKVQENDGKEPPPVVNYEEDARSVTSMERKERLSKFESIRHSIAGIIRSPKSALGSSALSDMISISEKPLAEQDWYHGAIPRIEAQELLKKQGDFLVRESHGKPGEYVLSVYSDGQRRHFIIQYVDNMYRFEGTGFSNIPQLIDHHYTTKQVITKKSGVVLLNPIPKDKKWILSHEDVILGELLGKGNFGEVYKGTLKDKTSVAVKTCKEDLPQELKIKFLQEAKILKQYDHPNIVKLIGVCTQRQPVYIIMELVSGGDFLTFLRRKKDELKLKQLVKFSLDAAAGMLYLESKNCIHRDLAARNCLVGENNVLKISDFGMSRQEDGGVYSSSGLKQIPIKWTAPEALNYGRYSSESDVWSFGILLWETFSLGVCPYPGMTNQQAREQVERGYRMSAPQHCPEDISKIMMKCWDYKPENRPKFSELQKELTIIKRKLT

[11] = molecular target: Tyrosine-protein kinase Fer (Homo sapiens) (UniProt P16591); details: at 1 µM
[12] = molecular target: Tyrosine-protein kinase Fes/Fps (Homo sapiens) (UniProt P07332); details: at 0.1 µM
Sequence of Tyrosine-protein kinase Fes/Fps (Homo sapiens) (P07332 whole entry): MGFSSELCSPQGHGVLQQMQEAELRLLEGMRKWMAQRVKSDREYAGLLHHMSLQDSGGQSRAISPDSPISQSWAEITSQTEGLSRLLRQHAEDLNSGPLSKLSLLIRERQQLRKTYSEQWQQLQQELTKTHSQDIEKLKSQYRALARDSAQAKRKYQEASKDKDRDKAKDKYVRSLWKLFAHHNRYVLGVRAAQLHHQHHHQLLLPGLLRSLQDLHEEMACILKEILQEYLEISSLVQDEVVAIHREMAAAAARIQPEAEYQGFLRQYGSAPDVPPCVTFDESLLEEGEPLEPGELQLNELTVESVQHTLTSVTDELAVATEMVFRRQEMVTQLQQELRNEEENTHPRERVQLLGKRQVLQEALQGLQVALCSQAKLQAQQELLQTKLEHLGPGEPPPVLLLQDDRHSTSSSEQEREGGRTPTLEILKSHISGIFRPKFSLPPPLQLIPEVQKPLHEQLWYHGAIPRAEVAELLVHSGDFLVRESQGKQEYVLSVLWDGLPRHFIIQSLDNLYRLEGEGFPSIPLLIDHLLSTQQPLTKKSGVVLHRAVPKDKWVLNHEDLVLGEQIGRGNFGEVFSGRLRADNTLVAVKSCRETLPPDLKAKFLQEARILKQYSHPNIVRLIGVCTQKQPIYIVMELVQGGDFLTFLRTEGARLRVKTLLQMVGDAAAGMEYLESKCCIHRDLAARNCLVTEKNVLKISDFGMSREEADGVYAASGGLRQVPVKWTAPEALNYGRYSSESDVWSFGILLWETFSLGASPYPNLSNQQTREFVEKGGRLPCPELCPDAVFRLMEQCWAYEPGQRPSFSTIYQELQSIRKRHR

[13] = molecular target: Tyrosine-protein kinase Fes/Fps (Homo sapiens) (UniProt P07332); details: at 1 µM
[14] = molecular target: Fibroblast growth factor receptor 1 (Homo sapiens) (UniProt P11362); details: at 0.1 µM
Sequence of Fibroblast growth factor receptor 1 (Homo sapiens) (P11362 22-822 limits assumed): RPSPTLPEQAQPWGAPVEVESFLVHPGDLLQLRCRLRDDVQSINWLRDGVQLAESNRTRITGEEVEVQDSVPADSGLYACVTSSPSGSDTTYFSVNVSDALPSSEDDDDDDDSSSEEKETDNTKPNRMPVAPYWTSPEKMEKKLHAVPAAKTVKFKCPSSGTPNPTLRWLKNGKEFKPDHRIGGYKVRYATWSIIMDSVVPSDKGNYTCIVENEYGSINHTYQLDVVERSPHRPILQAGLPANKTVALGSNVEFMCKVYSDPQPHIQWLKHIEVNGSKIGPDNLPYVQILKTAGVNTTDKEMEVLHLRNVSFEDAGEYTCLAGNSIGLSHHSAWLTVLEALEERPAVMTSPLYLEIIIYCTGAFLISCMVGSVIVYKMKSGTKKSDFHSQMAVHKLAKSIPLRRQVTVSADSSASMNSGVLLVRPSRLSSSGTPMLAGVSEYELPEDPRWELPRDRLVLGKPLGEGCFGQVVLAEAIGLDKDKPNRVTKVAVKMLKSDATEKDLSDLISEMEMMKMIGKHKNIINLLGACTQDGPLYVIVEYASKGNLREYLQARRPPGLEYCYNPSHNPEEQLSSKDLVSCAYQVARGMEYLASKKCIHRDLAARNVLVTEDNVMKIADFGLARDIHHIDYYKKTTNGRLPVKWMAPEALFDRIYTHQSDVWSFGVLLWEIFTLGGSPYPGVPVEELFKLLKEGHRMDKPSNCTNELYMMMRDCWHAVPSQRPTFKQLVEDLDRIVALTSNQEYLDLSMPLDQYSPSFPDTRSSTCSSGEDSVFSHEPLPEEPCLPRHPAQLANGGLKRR

[15] = molecular target: Fibroblast growth factor receptor 1 (Homo sapiens) (UniProt P11362); details: at 1 µM
[16] = molecular target: Fibroblast growth factor receptor 2 (Homo sapiens) (UniProt P21802); details: at 0.1 µM
[17] = molecular target: Fibroblast growth factor receptor 2 (Homo sapiens) (UniProt P21802); details: at 1 µM
[18] = molecular target: Fibroblast growth factor receptor 3 (Homo sapiens) (UniProt P22607); details: at 0.1 µM
[19] = molecular target: Fibroblast growth factor receptor 3 (Homo sapiens) (UniProt P22607); details: at 1 µM
[20] = molecular target: Fibroblast growth factor receptor 4 (Homo sapiens) (UniProt P22455); details: at 0.1 µM;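 further: values are mean percent inhibition of FGFR4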

SMILES | inhibition [1] | inhibition [2] | inhibition [3] | inhibition [4] | inhibition [5] | inhibition [6] | inhibition [7] | inhibition [8] | inhibition [9] | inhibition [10] | inhibition [11] | inhibition [12] | inhibition [13] | inhibition [14] | inhibition [15] | inhibition [16] | inhibition [17] | inhibition [18] | inhibition [19] | inhibition [20]
Cc1cc(O)cc(C)c1/C=C/c1cncc(-c2nn[nH]n2)c1 | 61.5% | -0.26% | 5.69% | 3.89% | 46.2% | 1.86% | 0.56% | 12.1% | 36.7% | 4.18% | 11.9% | 2.28% | 3.8% | 2.34% | 3.83% | 1.54% | 13.3% | 3.74% | 2.92% | -9.13%
CS(=O)(=O)CCN(CC#N)Cc1ccc(-c2ccc3ncnc(Nc4ccc(OCc5cccc(F)c5)c(Cl)c4)c3c2)o1 | 4.79% | -1.45% | -0.8% | -2.59% | -3.31% | 12.4% | 66.7% | 33.6% | 73.8% | -0.11% | 1.14% | 0.82% | 0.27% | -3.34% | -4.3% | -1.21% | -2.13% | -1.19% | -0.34% | 0.11%
O=C1NC(=O)C(c2cccc(Cl)c2)=C1Nc1ccc(O)c(Cl)c1 | -8.35% | 2.73% | -5.14% | 1.15% | -0.03% | 0.29% | -5.89% | 5.49% | 6.06% | 3.79% | 5.56% | 0.55% | 1.14% | -2.65% | 6.97% | 3.82% | 32.5% | 4.37% | 21.3% | -2.1%
Nc1ncnc2occ(-c3ccc(NC(=O)Nc4cccc(C(F)(F)F)c4)cc3)c12 | 78.2% | 19.6% | 68.2% | 31.2% | 84.4% | -0.01% | 3.75% | 8.79% | 15.2% | 2.94% | 33.6% | 3.8% | 4.91% | 8.01% | 38.2% | 15.8% | 52.5% | 7.97% | 34.4% | -1%
Cc1cccc(-c2n[nH]cc2-c2ccc3ncccc3n2)n1 | 5.67% | 2.71% | 1.95% | -0.2% | 2.61% | 1.42% | -0.81% | 2.27% | 4% | 0.04% | 0.01% | 0.45% | -0.18% | -0.21% | 8.38% | 0.62% | 5.35% | 1.61% | 4.89% | 3.49%
O=C(Nc1n[nH]c2nc(-c3ccco3)c(Br)cc12)C1CC1 | 5.48% | 4.64% | 3.95% | 2.69% | 3.48% | 1.49% | -3.9% | 10.1% | 15.8% | 1.93% | 0.63% | 2.91% | 3.27% | 1.76% | 5.28% | 2.01% | 7.9% | 6.29% | 7.26% | -0.77%
O=C1NC(=O)C(N2CCc3ccccc32)=C1c1ccc(Cl)cc1 | 12.6% | 7.43% | 6.04% | 3.92% | 1.54% | 0.97% | -4.09% | 8.85% | 24% | 2.88% | 6.71% | 4.08% | 7.35% | 5.27% | 13% | 6.84% | 14% | 8.07% | 11.6% | -1.04%
CCn1c(-c2nonc2N)nc2cnc(Oc3cccc(NC(=O)c4ccc(OCCN5CCOCC5)cc4)c3)cc21 | 6.97% | 6.88% | 5.06% | 3.21% | 3.05% | 4.69% | 2% | 5.15% | 10.4% | 3.9% | 2.2% | 2.8% | 2.83% | 1.76% | 5.99% | 4.83% | 3.45% | 3.36% | 1.9% | -4.45%
NCc1ccc(-c2nc(-c3ccc(Cl)c(O)c3)c(-c3ccncc3)[nH]2)cc1 | 8.63% | 5.47% | 12.8% | 3.82% | 9.77% | -0.58% | -0.9% | 11.1% | 28.9% | 0.8% | 2.5% | 0.2% | 1.79% | -0.32% | 1.38% | -0.38% | 6.76% | 0.23% | 5.11% | -5.87%
COc1cc2ncn(-c3cc(O[C@@H](C)c4ccccc4Cl)c(C(N)=O)s3)c2cc1OC | 14.1% | 3.27% | 3.66% | 1.67% | 4.23% | 0.23% | 6.51% | 6.3% | 14.2% | 6.4% | 8.42% | 3.85% | 2.83% | 2.01% | 17.2% | 7.05% | 21.9% | 6.87% | 24.3% | 0.49%
NS(=O)(=O)c1ccc(N/N=C2\C(=O)Nc3ccc(C(=O)NCCc4c[nH]cn4)cc32)cc1 | 16.2% | 3.04% | 0.13% | 4.11% | 6.29% | 1.36% | 1.09% | 6.82% | 7.51% | – | – | 5.34% | 8.37% | 3.36% | 12.1% | 7.55% | 11.5% | 6.41% | 7.55% | 4.66%
CN(C)c1cc2c(Nc3ccc4nc(Cc5ccccc5)[nH]c4c3)ncnc2cn1 | 15.3% | 4.07% | 4.22% | 4.92% | 3.25% | 20% | 67.7% | 101% | 99.7% | 5.55% | 10.5% | 3.37% | 3.11% | 8.38% | 15.2% | 5.58% | 10.4% | 7.84% | 11.4% | 2.81%
CS(=O)(=O)CCNCc1nc(-c2ccc3ncnc(Nc4ccc(F)c(Cl)c4)c3c2)cs1 | 22.5% | 6.15% | 9.44% | 1.4% | 8.6% | 7.41% | 34.5% | 46.6% | 83.1% | 1.44% | 4.88% | 0.25% | -0.06% | -5.98% | 1.65% | 1.9% | 5.07% | 2.17% | 4.26% | 2.32%
